Substitutions are numbered along the chain they refer to; changes in the protein carry UniProt numbers. Over roughly 16,000 sequences, “ka relative to ugcaugu” has its median near 0.0091; the highest 2% begin near 0.032. For the sample, the highest values were picked, then their nearest neighbours and some sequences at random.
T1: RBFOX1 RRM (Homo sapiens, UniProt Q9NWB1 109-208)
T1 sequence: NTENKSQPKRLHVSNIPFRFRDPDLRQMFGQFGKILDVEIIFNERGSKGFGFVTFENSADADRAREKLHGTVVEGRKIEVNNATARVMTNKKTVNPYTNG

B1: CGUCGAU (DNA:RNA)
RNA: GGGAGACCGGAAUUCAGAUUGUCCCGUCGAUUUAAAUCCCGUCGUAGCCACCA
DNA 1: CAATCTGAATTCCGGTCTCCC
DNA 2: TGGTGGCTACGACGGGATT
B2: AGGUGGG (DNA:RNA)
RNA: B1 RNA with C25A, U27G, C28U, A30G, U31G
DNA 1: CAATCTGAATTCCGGTCTCCC
DNA 2: TGGTGGCTACGACGGGATT
B3: CCUAAUC (DNA:RNA)
RNA: B1 RNA with G26C, C28A, G29A, A30U, U31C
DNA 1: CAATCTGAATTCCGGTCTCCC
DNA 2: TGGTGGCTACGACGGGATT
B4: CCCUUAA (DNA:RNA)
RNA: B1 RNA with G26C, U27C, C28U, G29U, U31A
DNA 1: CAATCTGAATTCCGGTCTCCC
DNA 2: TGGTGGCTACGACGGGATT
B5: AACGCGA (DNA:RNA)
RNA: GGGAGACCGGAAUUCAGAUUGUCCAACGCGAUUAAAUCCCGUCGUAGCCACCA
DNA 1: CAATCTGAATTCCGGTCTCCC
DNA 2: TGGTGGCTACGACGGGATT
B6: UCAGGUU (DNA:RNA)
RNA: B1 RNA with C25U, G26C, U27A, C28G, A30U
DNA 1: CAATCTGAATTCCGGTCTCCC
DNA 2: TGGTGGCTACGACGGGATT
B7: ACUCGCA (DNA:RNA)
RNA: B1 RNA with C25A, G26C, A30C, U31A
DNA 1: CAATCTGAATTCCGGTCTCCC
DNA 2: TGGTGGCTACGACGGGATT
B8: AACAGAA (DNA:RNA)
RNA: B5 RNA with G28A, C29G, G30A
DNA 1: CAATCTGAATTCCGGTCTCCC
DNA 2: TGGTGGCTACGACGGGATT
B9: AAACGGU (DNA:RNA)
RNA: B5 RNA with C27A, G28C, C29G, A31U
DNA 1: CAATCTGAATTCCGGTCTCCC
DNA 2: TGGTGGCTACGACGGGATT
B10: AGGCUUG (DNA:RNA)
RNA: B1 RNA with C25A, U27G, G29U, A30U, U31G
DNA 1: CAATCTGAATTCCGGTCTCCC
DNA 2: TGGTGGCTACGACGGGATT
B11: GAAAUGC (DNA:RNA)
RNA: B5 RNA with A25G, C27A, G28A, C29U, A31C
DNA 1: CAATCTGAATTCCGGTCTCCC
DNA 2: TGGTGGCTACGACGGGATT
B12: AGGAGGC (DNA:RNA)
RNA: B5 RNA with A26G, C27G, G28A, C29G, A31C
DNA 1: CAATCTGAATTCCGGTCTCCC
DNA 2: TGGTGGCTACGACGGGATT
B13: GUAUUGC (DNA:RNA)
RNA: B5 RNA with A25G, A26U, C27A, G28U, C29U, A31C
DNA 1: CAATCTGAATTCCGGTCTCCC
DNA 2: TGGTGGCTACGACGGGATT
B14: UGAAUGA (DNA:RNA)
RNA: B5 RNA with A25U, A26G, C27A, G28A, C29U
DNA 1: CAATCTGAATTCCGGTCTCCC
DNA 2: TGGTGGCTACGACGGGATT
B15: CUGAUGA (DNA:RNA)
RNA: B5 RNA with A25C, A26U, C27G, G28A, C29U
DNA 1: CAATCTGAATTCCGGTCTCCC
DNA 2: TGGTGGCTACGACGGGATT
B16: GGAUUGC (DNA:RNA)
RNA: B5 RNA with A25G, A26G, C27A, G28U, C29U, A31C
DNA 1: CAATCTGAATTCCGGTCTCCC
DNA 2: TGGTGGCTACGACGGGATT
B17: UGAUGAA (DNA:RNA)
RNA: B1 RNA with C25U, U27A, C28U, U31A
DNA 1: CAATCTGAATTCCGGTCTCCC
DNA 2: TGGTGGCTACGACGGGATT
B18: GUAAUGC (DNA:RNA)
RNA: B5 RNA with A25G, A26U, C27A, G28A, C29U, A31C
DNA 1: CAATCTGAATTCCGGTCTCCC
DNA 2: TGGTGGCTACGACGGGATT
B19: GGAAUGC (DNA:RNA)
RNA: B5 RNA with A25G, A26G, C27A, G28A, C29U, A31C
DNA 1: CAATCTGAATTCCGGTCTCCC
DNA 2: TGGTGGCTACGACGGGATT
B20: ACCAGGC (DNA:RNA)
RNA: B5 RNA with A26C, G28A, C29G, A31C
DNA 1: CAATCTGAATTCCGGTCTCCC
DNA 2: TGGTGGCTACGACGGGATT
B21: CCGUUGC (DNA:RNA)
RNA: B5 RNA with A25C, A26C, C27G, G28U, C29U, A31C
DNA 1: CAATCTGAATTCCGGTCTCCC
DNA 2: TGGTGGCTACGACGGGATT
B22: CCAAGUA (DNA:RNA)
RNA: B1 RNA with G26C, U27A, C28A, A30U, U31A
DNA 1: CAATCTGAATTCCGGTCTCCC
DNA 2: TGGTGGCTACGACGGGATT
B23: UGACUAA (DNA:RNA)
RNA: B1 RNA with C25U, U27A, G29U, U31A
DNA 1: CAATCTGAATTCCGGTCTCCC
DNA 2: TGGTGGCTACGACGGGATT
B24: AGAUAAC (DNA:RNA)
RNA: B1 RNA with C25A, U27A, C28U, G29A, U31C
DNA 1: CAATCTGAATTCCGGTCTCCC
DNA 2: TGGTGGCTACGACGGGATT
B25: CCAGGCC (DNA:RNA)
RNA: B1 RNA with G26C, U27A, C28G, A30C, U31C
DNA 1: CAATCTGAATTCCGGTCTCCC
DNA 2: TGGTGGCTACGACGGGATT
B26: CUGUCUG (DNA:RNA)
RNA: B5 RNA with A25C, A26U, C27G, G28U, G30U, A31G
DNA 1: CAATCTGAATTCCGGTCTCCC
DNA 2: TGGTGGCTACGACGGGATT
B27: GGAUACC (DNA:RNA)
RNA: B1 RNA with C25G, U27A, C28U, G29A, A30C, U31C
DNA 1: CAATCTGAATTCCGGTCTCCC
DNA 2: TGGTGGCTACGACGGGATT
B28: CACCGGC (DNA:RNA)
RNA: B5 RNA with A25C, G28C, C29G, A31C
DNA 1: CAATCTGAATTCCGGTCTCCC
DNA 2: TGGTGGCTACGACGGGATT
B29: CCCCGGC (DNA:RNA)
RNA: B1 RNA with G26C, U27C, A30G, U31C
DNA 1: CAATCTGAATTCCGGTCTCCC
DNA 2: TGGTGGCTACGACGGGATT
B30: GGGAUGC (DNA:RNA)
RNA: B5 RNA with A25G, A26G, C27G, G28A, C29U, A31C
DNA 1: CAATCTGAATTCCGGTCTCCC
DNA 2: TGGTGGCTACGACGGGATT
B31: GUCUUGC (DNA:RNA)
RNA: B5 RNA with A25G, A26U, G28U, C29U, A31C
DNA 1: CAATCTGAATTCCGGTCTCCC
DNA 2: TGGTGGCTACGACGGGATT
B32: CGGAUGC (DNA:RNA)
RNA: B1 RNA with U27G, C28A, G29U, A30G, U31C
DNA 1: CAATCTGAATTCCGGTCTCCC
DNA 2: TGGTGGCTACGACGGGATT
B33: GGAUGCU (DNA:RNA)
RNA: B1 RNA with C25G, U27A, C28U, A30C
DNA 1: CAATCTGAATTCCGGTCTCCC
DNA 2: TGGTGGCTACGACGGGATT
B34: UGAAUGC (DNA:RNA)
RNA: B5 RNA with A25U, A26G, C27A, G28A, C29U, A31C
DNA 1: CAATCTGAATTCCGGTCTCCC
DNA 2: TGGTGGCTACGACGGGATT
B35: UGAAUUG (DNA:RNA)
RNA: B1 RNA with C25U, U27A, C28A, G29U, A30U, U31G
DNA 1: CAATCTGAATTCCGGTCTCCC
DNA 2: TGGTGGCTACGACGGGATT
B36: GUCCGGC (DNA:RNA)
RNA: B5 RNA with A25G, A26U, G28C, C29G, A31C
DNA 1: CAATCTGAATTCCGGTCTCCC
DNA 2: TGGTGGCTACGACGGGATT
B37: GGCUUGC (DNA:RNA)
RNA: B5 RNA with A25G, A26G, G28U, C29U, A31C
DNA 1: CAATCTGAATTCCGGTCTCCC
DNA 2: TGGTGGCTACGACGGGATT
B38: CGGCUUG (DNA:RNA)
RNA: B1 RNA with U27G, G29U, A30U, U31G
DNA 1: CAATCTGAATTCCGGTCTCCC
DNA 2: TGGTGGCTACGACGGGATT
B39: UAAAUGC (DNA:RNA)
RNA: B5 RNA with A25U, C27A, G28A, C29U, A31C
DNA 1: CAATCTGAATTCCGGTCTCCC
DNA 2: TGGTGGCTACGACGGGATT

Target: T1, RBFOX1 RRM
Assay: EMSA; HiTS-Eq, 1 nM pool, 10 min; buffer printed only for the single-RNA assays: 10 mM Tris pH 7.5, 150 mM NaCl, 3.4 mM EDTA, 0.001% NP-40, 30 C
Settings: tags: His6 N-terminal (pET28a); label: 5' 32P
Method in brief: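 A pool of RNA with 7 randomized nucleotides, 5′-radiolabelled and with DNA-annealed flanks, was equilibrated at 1 nM for 10 min in 50 µL with purified RbFox RRM, wild type or mutant, across increasing protein concentrations. Free RNA was separated by 8% native PAGE, excised, reverse-transcribed, barcoded by PCR and sequenced. Relative association constants were obtained from read-count changes of each RNA species versus the control reaction and normalised to the cognate motif.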

Binder	binding signal
B1	0.00831 KA relative to UGCAUGU
B2	0.0126 KA relative to UGCAUGU
B3	0.00151 KA relative to UGCAUGU
B4	0.00271 KA relative to UGCAUGU
B5	0.00453 KA relative to UGCAUGU
B6	0.0129 KA relative to UGCAUGU
B7	0.0123 KA relative to UGCAUGU
B8	0.00258 KA relative to UGCAUGU
B9	0.0059 KA relative to UGCAUGU
B10	0.0346 KA relative to UGCAUGU
B11	0.0136 KA relative to UGCAUGU
B12	0.0129 KA relative to UGCAUGU
B13	0.0151 KA relative to UGCAUGU
B14	0.0319 KA relative to UGCAUGU
B15	0.0162 KA relative to UGCAUGU
B16	0.0376 KA relative to UGCAUGU
B17	0.0191 KA relative to UGCAUGU
B18	0.0131 KA relative to UGCAUGU
B19	0.0946 KA relative to UGCAUGU
B20	0.00626 KA relative to UGCAUGU

Binder	binding signal
B21	0.0124 KA relative to UGCAUGU
B22	0.00123 KA relative to UGCAUGU
B23	0.00904 KA relative to UGCAUGU
B24	0.00125 KA relative to UGCAUGU
B25	0.0113 KA relative to UGCAUGU
B26	0.0306 KA relative to UGCAUGU
B27	0.00541 KA relative to UGCAUGU
B28	0.00645 KA relative to UGCAUGU
B29	0.00228 KA relative to UGCAUGU
B30	0.0515 KA relative to UGCAUGU
B31	0.0291 KA relative to UGCAUGU
B32	0.0275 KA relative to UGCAUGU
B33	0.0261 KA relative to UGCAUGU
B34	0.0399 KA relative to UGCAUGU
B35	0.0261 KA relative to UGCAUGU
B36	0.00575 KA relative to UGCAUGU
B37	0.0328 KA relative to UGCAUGU
B38	0.0325 KA relative to UGCAUGU
B39	0.00992 KA relative to UGCAUGU

Reference: article PMC9911399, “Two distinct binding modes provide the RNA-binding protein RbFox with extraordinary sequence specificity”
